# Assay outcomes from PubChem.
# GLS inh: inhibitors of human glutaminase (GLS); Potency, µM (doses to about 45.5 µM), inactives show at the top dose activity change, negative = inhibition, most hits filed as inhibitors; GLS enzymatic activity, qHTS titration; 410,000 compounds, 0.21% hits; O94925; further: on the % scale 0 is the no-effect control and ±100 the full control effect
#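 Compounds were pin-transferred onto hKGA, after which L-glutamine (1 mM solution) and a detection mix of glutamate oxidase, HRP and Amplex Red were added. Initial and 30 min RT fluorescence reads were collected.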
# G9a block: inhibitors of human histone lysine methyltransferase G9a; 350,000 compounds, 8.8% hits; AID 504332; Potency, µM (doses to about 102 µM), for the others: at the highest dose activity, negative = inhibition, usual class: inhibitors; G9a H3K9 monomethylation, AlphaScreen, 2 h; further: on the % scale 0 is the no-effect control and ±100 the full control effect; nearly all actives have a fitted effect of over 75% in size
#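 AlphaScreen read-out: biotin-H3K9 peptide (500 nM) methylation by 20 nM enzyme with 20 uM SAM, 2 h at room temperature after 15 min compound preincubation; anti-monomethyl H3K9 antibody plus donor/acceptor beads, 10 min dark.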
# HP1b chromo inh: blocks HP1-beta chromodomain binding to methylated histone tails; AlphaScreen HP1-beta / biotin-H3K9me3 peptide binding; AID 540317; 390,000 compounds, 0.56% hits; Potency, µM (top dose mostly 114 µM), for the others: at the highest dose activity change, negative = inhibition, actives largely listed as inhibitors; further: nearly all actives have a fitted effect of over 70% in size
#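 HP1-beta protein (50 nM final) preincubated 30 min at room temperature with biotinylated H3(1-18)K9me3 peptide (50 nM) in PBS pH 7.4, 0.01% Tween-20, then compound added for 30 min. AlphaScreen streptavidin donor/nickel chelate acceptor beads (10 ug/mL final), 30 min dark, luminescence read.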
# BAZ2B block: BAZ2B (human) inhibition; AID 504333; Q9UIF8; 360,000 compounds, 4.4% hits; AlphaScreen BAZ2B-H3K14Ac peptide displacement; Potency, µM (series often up to 114 µM), inactives show at the top dose activity change, negative = inhibition, usual class: inhibitors; further: on the % scale 0 is the no-effect control and ±100 the full control effect; nearly all actives have a fitted effect of over 60% in size
#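 AlphaScreen luminescence quantifies BAZ2B engagement of H3K14Ac peptide; the protein and biotinylated peptide are both at 50 nM final, buffer PBS pH 7.4 with 0.01% Tween-20, all steps at room temperature.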
# JMJD2A Tudor: inhibitors of human JMJD2A Tudor domain. Potency, µM (top dose mostly 114 µM), without a hit: at the top dose activity change, negative = inhibition, usual class: inhibitors. AlphaScreen JMJD2A-Tudor / H3K4me3 peptide binding. O75164. 390,000 compounds, 4.4% hits. AID 504339; further: on the % scale 0 is the no-effect control and ±100 the full control effect; nearly all actives have a fitted effect of over 50% in size
# The depositor's hits bear a star; ? = inconclusive; · = no result shown; ! = not active in a repeat; [ ] = dose if it differs, or a comment. Sampled rows, rich in hits. Any-hit rate of the full collection: about 10%. The call rests on the fitted dose curve; in most records, active means well fitted curve in the direction sought with a large enough effect; inconclusive means small, poorly fitted or top-dose-only effect, or another doubt; inactive means no such curve, though single readings can be large; an effect the other way counts as inactive or inconclusive. Potency means the concentration at half of the fitted maximal effect.
SMILES,GLS inh,G9a block,HP1b chromo inh,BAZ2B block,JMJD2A Tudor
O=C1CC(C(=O)O)S/C(=N\NC(=O)c2ccccc2)N1 (stereo not drawn),40.8%,?,10.6%,50.1µM*,1.41µM*
COC(=O)CSc1ccc(S(=O)(=O)N2CCC(C)CC2)cc1[N+](=O)[O-],-7.7%,-9.8%,14.6%,-18.3%,-10.6%
O=C(O)c1ccccc1/C=N/N1CCN(C2c3ccccc3-c3ccccc32)CC1,22.1%,39.8µM*,5.4%,-36.8%,-28.7%
Cc1ccn2c(Nc3ccc4c(c3)OCCO4)c(-c3ccc(C)o3)nc2c1,-4.7%,25.1µM*,-7.3%,31.6µM*,44.7µM*
CC(C)CN1CCCC2(CCN(C(=O)c3cnccn3)CC2)C1,·,6.7%[12.7 µM],·,·,·
CN1/C(=C/c2cccc[n+]2CCO)Sc2ccccc21,2.8%,44.7µM*,-13.0%,56.2µM*,?
O=C(NNc1ccc(-c2csnn2)cc1)c1ccccc1C(F)(F)F,11.2µM*,28.2µM*,24.8%,0.0%,-8.7%
Cc1cc(OCCn2ccnc2)ccc1C(C)C,2.6%,14.1µM*,50.1µM*,44.7µM*,3.16µM*
CCc1cccc(NS(=O)(=O)c2csc(C(N)=O)c2)c1,-6.4%,10.7%,13.9%,-18.3%,6.4%
Cc1ccc2c(c1)c(C)cc(=O)n2CCC(=O)O,16.3%,?,-16.4%,50.1µM*,89.1µM*
Cc1cccc(CSc2ncc(Cl)c(C(=O)Nc3sc4c(c3C#N)CCCC4)n2)c1,12.3%,1.4%[59 µM],26.9%,-5.0%,1.9%
c1ccc(-c2nn3c(-c4ccco4)nnc3s2)nc1,-9.1%,39.8µM*,60.2%,-37.7%,-12.4%
Cc1ccc2ncccc2c1,0.2%,1.3%[0.501 µM],55.4%,24.9%,-4.8%
O=C(c1cccc(C(F)(F)F)c1)N1CCN(C2CCCCC2)CC1,5.9%,-3.0%[59 µM],-3.7%,5.2%,-10.9%
Cc1ccc(S(=O)(=O)N2C(=O)[C@@H]3Cc4ccccc4CN3C2=O)cc1,37.5%,39.8µM*,-17.4%,-35.4%,7.94µM*
C#CCOCCOCCOCCNc1nc(N2CCN(C(=O)[C@H]([C@@H](C)CC)n3cc([C@@H](N)CO)nn3)CC2)nc(N2CCN(C(=O)[C@H](Cc3ccc(O)cc3)n3cc([C@@H](N)C(C)CC)nn3)CC2)n1 (stereo partly drawn),69.0%,?,39.1%,35.5µM*,35.5µM*
COc1ccc(S(=O)(=O)NC2CCN(C#N)CC2)cc1,·,·,·,·,-3.4%
CC(=O)N1c2ccc(S(=O)(=O)N3CCCCCC3)cc2CC1C(=O)NCc1ccccc1F (stereo not drawn),-13.1%,0.5%[59 µM],15.9%,-12.5%,-7.9%
CCOc1cc(C2C(C(=O)Nc3ccccc3)=C(C)Nc3ncnn32)cc(Br)c1O (stereo not drawn),5.4%,10µM*,12.2%[57 µM],79.4µM*,?
CCN(CC)CCCC(C)Nc1c2ccc(Cl)cc2nc2ccc(OC)cc12 (stereo not drawn),·,8.44µM*,·,-34.1%,·
CC1=CC(c2ccccc2)NC(=S)N1 (stereo not drawn),-5.2%,-4.1%[59 µM],31.8%,5.2%,-31.8%
CCOC(=O)c1sc(NS(=O)(=O)c2ccc(C)cc2)nc1C,20.4%,50.1µM*,38.6%,?,-7.1%
COc1ccc(C(=O)c2[nH]c(N)c(C(=O)NCCc3c[nH]c4ccccc34)c2-c2ccc(Br)cc2)cc1,22.0%,·,·,·,·
Cc1ccc(C2CC(=O)Oc3cc(O)ccc32)cc1 (stereo not drawn),3.6%,-0.1%,33.4%,-6.8%,-2.9%
CCOc1ccc2ccccc2c1C(=O)N[C@@H]1C(=O)N2[C@@H]1SC(C)(C)[C@@H]2C(=O)O,3.98µM*!,-30.9%[59 µM],16.8%,5.5%,?
SMILES,GLS inh,G9a block,HP1b chromo inh,BAZ2B block,JMJD2A Tudor
COC(=O)CCNC(=O)Cc1c(C)n(C(=O)c2ccc(Cl)cc2)c2ccc(OC)cc12,0.8%,50.1µM*,3.9%,-20.0%,-25.4%
Cc1noc(C)c1-c1cncnc1NCc1cccnc1,·,-49.3%[0.501 µM],·,·,·
O=C(CSc1nnc(-c2ccccc2Br)o1)Nc1nncs1,-1.5%,·,18.0%,18.9%,-13.3%
CCOc1ccc(C2c3c(-c4ccc(C)cc4)n[nH]c3C(=O)N2c2ccc(Cl)cc2)cc1 (stereo not drawn),-4.4%,-28.6%[59 µM],25.9%,·,-30.3%
CN1c2ccccc2N(C)C1c1ccc2c(c1)OCO2,1.6%,-34.8%,19.1%,12.2%,-7.4%
O=C(NC(=S)Nc1ccccc1N1CCOCC1)c1ccc(Br)cc1,16.8%,?,-11.5%,?,?
O=[N+]([O-])c1ccccc1S(=O)(=O)N1CCN(Cc2ccccc2)CC1,2.6%,79.4µM*,4.1%,?,?
c1ccc(NC2=NCCN2CCCC2CCCCC2)cc1,7.1%,14.8%[2.33 µM],33.5%,2.0%,-15.6%
COc1ccc(C2CC(=O)Oc3c(C(CCN4CCOCC4)c4cc(OC)c(OC)c(OC)c4)c(OC)cc(OC)c32)cc1 (stereo not drawn),-2.6%,?,9.1%,-36.9%,?
Cc1cc(C)c2c(ccc3ccccc32)n1,5.1%,·,36.3%,·,-3.5%
COc1ccc(/C=C(/C#N)c2nc(-c3ccc(-c4ccccc4)cc3)cs2)cc1,-6.4%,5.9%[59 µM],36.6%,6.2%,-9.5%
CCn1cc(CNC(=O)c2ccc(OC3CCN(Cc4ccccn4)CC3)cc2)cn1,-9.5%,19.3%,25.5%[57 µM],-15.0%,-24.0%
